ChEMBL document CHEMBL2218924, “A broad activity screen in support of a chemogenomic map for kinase signalling research and drug discovery” (Biochem J, 2013)

Columns and labels:
[1] = target: T1, Phosphorylase b kinase gamma catalytic chain, liver/testis isoform (Homo sapiens) (UniProt P15735); conditions: at 1 µM
T1 sequence (whole entry): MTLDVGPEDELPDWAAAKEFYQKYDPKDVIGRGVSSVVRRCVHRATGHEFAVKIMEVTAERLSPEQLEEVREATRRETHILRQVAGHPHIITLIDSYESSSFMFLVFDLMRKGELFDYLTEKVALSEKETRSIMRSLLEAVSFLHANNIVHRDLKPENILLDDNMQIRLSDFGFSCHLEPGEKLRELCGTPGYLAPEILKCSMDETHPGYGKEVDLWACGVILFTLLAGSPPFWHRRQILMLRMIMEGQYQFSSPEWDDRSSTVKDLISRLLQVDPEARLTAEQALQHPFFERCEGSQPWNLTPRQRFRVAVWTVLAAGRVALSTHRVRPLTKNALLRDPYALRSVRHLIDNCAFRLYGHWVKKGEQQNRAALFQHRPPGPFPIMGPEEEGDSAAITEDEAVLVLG

[2] = target: T1, Phosphorylase b kinase gamma catalytic chain, liver/testis isoform (Homo sapiens); conditions: at 10 µM
[3] = target: Serine/threonine-protein kinase pim-1 (Homo sapiens) (UniProt P11309); conditions: at 10 µM
[4] = target: Serine/threonine-protein kinase pim-2 (Homo sapiens) (UniProt Q9P1W9); conditions: at 10 µM
[5] = target: Serine/threonine-protein kinase pim-3 (Homo sapiens) (UniProt Q86V86); conditions: at 1 µM
[6] = target: Serine/threonine-protein kinase pim-3 (Homo sapiens) (UniProt Q86V86); conditions: at 10 µM
[7] = target: Serine/threonine-protein kinase PLK1 (Homo sapiens) (UniProt P53350); conditions: at 1 µM
[8] = target: Serine/threonine-protein kinase PLK1 (Homo sapiens) (UniProt P53350); conditions: at 10 µM
[9] = target: Serine/threonine-protein kinase PLK3 (Homo sapiens) (UniProt Q9H4B4); conditions: at 1 µM
[10] = target: Serine/threonine-protein kinase PLK3 (Homo sapiens) (UniProt Q9H4B4); conditions: at 10 µM
[11] = target: T2, cAMP-dependent protein kinase catalytic subunit PRKX (Homo sapiens) (UniProt P51817); conditions: at 1 µM
T2 sequence (whole entry): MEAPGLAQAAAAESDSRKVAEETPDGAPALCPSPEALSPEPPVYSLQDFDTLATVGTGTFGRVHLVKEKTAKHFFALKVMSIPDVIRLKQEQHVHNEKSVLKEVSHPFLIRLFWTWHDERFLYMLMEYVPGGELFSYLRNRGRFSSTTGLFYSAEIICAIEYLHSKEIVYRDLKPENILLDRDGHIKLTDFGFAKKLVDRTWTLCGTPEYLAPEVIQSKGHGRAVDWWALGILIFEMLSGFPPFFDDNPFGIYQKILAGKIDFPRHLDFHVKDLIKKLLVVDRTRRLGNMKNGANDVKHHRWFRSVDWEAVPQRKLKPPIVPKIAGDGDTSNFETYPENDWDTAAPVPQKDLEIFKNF

[12] = target: T2, cAMP-dependent protein kinase catalytic subunit PRKX (Homo sapiens); conditions: at 10 µM
[13] = target: Protein-tyrosine kinase 2-beta (Homo sapiens) (UniProt Q14289); conditions: at 10 µM
[14] = target: Receptor-interacting serine/threonine-protein kinase 2 (Homo sapiens) (UniProt O43353); conditions: at 1 µM
[15] = target: Receptor-interacting serine/threonine-protein kinase 2 (Homo sapiens) (UniProt O43353); conditions: at 10 µM
[16] = target: Serine/threonine-protein kinase pim-1 (Homo sapiens) (UniProt P11309); conditions: at 1 µM
[17] = target: Serine/threonine-protein kinase pim-2 (Homo sapiens) (UniProt Q9P1W9); conditions: at 1 µM
[18] = target: Protein-tyrosine kinase 2-beta (Homo sapiens) (UniProt Q14289); conditions: at 1 µM
[19] = target: Rho-associated protein kinase 1 (Homo sapiens) (UniProt Q13464); conditions: at 10 µM
[20] = target: Rho-associated protein kinase 1 (Homo sapiens) (UniProt Q13464); conditions: at 1 µM

Chain of Serine/threonine-protein kinase PLK1 (Homo sapiens) (P53350 whole entry): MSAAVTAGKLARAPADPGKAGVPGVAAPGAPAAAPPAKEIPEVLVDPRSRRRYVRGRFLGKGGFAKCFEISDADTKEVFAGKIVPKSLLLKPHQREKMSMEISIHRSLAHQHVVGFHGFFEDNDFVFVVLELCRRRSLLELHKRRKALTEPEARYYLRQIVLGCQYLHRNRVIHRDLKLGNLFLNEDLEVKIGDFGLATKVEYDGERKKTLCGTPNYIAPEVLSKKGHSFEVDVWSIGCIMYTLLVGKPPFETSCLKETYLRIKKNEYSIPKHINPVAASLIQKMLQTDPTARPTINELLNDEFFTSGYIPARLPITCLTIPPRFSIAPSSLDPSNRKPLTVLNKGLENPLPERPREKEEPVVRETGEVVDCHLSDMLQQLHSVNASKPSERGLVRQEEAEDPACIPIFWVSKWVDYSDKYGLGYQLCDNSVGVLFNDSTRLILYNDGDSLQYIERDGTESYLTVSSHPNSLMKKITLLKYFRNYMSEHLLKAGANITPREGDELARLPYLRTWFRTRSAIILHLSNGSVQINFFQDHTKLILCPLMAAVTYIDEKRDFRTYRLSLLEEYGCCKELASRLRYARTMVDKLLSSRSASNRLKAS
Chain of Rho-associated protein kinase 1 (Homo sapiens) (Q13464 2-1354 limits assumed): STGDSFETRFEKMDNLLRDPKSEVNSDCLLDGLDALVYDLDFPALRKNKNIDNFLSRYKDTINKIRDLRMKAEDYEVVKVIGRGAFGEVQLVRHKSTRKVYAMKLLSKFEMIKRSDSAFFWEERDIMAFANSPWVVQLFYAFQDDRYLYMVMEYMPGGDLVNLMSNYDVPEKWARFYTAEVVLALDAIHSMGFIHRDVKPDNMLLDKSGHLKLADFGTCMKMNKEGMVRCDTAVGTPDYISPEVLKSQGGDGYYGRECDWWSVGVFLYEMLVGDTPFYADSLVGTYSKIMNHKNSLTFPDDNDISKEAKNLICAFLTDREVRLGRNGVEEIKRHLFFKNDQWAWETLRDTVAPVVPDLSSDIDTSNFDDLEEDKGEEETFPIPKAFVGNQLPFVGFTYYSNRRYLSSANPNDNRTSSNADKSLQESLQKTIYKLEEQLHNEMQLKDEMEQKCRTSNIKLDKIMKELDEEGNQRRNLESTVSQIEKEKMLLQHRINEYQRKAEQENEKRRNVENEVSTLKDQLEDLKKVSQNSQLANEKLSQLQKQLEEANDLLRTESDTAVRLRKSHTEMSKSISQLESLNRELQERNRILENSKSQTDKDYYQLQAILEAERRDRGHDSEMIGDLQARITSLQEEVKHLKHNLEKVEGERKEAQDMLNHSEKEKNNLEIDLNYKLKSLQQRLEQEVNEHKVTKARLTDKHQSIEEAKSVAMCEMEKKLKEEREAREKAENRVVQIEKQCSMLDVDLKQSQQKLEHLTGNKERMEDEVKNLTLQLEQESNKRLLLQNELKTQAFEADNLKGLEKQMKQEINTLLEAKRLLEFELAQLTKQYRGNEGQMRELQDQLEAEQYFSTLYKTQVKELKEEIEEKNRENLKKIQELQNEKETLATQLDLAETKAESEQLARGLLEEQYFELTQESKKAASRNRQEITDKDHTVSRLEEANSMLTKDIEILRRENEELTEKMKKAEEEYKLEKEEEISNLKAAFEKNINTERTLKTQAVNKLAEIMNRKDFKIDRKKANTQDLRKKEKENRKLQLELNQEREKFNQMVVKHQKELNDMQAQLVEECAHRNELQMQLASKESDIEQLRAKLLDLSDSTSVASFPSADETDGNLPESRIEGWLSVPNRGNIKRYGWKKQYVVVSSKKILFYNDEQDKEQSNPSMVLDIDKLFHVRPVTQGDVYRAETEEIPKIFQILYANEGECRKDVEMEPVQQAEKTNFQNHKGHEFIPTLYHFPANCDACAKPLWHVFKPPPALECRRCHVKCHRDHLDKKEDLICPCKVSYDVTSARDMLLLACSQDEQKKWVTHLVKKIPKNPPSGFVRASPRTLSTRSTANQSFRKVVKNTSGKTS
Chain of Serine/threonine-protein kinase pim-2 (Homo sapiens) (Q9P1W9 whole entry, looked up): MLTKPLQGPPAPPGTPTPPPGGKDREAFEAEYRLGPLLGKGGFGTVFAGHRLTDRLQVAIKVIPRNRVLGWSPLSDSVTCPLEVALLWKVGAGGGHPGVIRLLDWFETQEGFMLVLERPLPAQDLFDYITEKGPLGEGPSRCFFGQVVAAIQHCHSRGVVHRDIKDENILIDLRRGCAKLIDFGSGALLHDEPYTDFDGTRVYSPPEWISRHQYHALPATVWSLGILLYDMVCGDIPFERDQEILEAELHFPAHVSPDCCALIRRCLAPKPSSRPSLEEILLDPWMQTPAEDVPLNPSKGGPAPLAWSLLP
Chain of Receptor-interacting serine/threonine-protein kinase 2 (Homo sapiens) (O43353 whole entry): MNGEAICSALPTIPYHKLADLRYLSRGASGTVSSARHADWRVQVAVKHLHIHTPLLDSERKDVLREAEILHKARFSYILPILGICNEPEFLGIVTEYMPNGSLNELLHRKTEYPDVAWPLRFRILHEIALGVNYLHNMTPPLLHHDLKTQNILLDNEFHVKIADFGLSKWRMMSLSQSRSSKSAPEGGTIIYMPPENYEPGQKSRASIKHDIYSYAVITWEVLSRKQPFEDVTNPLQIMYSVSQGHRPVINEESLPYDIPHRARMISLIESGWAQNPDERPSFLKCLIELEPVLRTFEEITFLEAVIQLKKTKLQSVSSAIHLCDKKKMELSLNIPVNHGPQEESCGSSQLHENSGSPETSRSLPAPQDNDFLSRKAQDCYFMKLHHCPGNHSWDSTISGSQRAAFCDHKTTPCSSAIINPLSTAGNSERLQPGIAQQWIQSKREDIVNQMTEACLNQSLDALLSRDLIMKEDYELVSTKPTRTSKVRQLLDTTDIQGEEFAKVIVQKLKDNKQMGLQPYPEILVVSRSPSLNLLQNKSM
Chain of Serine/threonine-protein kinase pim-1 (Homo sapiens) (P11309 whole entry, looked up): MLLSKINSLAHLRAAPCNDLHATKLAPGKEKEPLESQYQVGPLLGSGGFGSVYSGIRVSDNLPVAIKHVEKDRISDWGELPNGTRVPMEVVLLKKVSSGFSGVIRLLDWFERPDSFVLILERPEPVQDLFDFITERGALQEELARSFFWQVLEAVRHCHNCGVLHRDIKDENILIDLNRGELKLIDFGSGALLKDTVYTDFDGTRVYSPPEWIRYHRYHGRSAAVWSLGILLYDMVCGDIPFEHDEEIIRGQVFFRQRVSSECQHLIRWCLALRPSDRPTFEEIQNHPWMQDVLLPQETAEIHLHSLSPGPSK
Chain of Protein-tyrosine kinase 2-beta (Homo sapiens) (Q14289 whole entry, looked up): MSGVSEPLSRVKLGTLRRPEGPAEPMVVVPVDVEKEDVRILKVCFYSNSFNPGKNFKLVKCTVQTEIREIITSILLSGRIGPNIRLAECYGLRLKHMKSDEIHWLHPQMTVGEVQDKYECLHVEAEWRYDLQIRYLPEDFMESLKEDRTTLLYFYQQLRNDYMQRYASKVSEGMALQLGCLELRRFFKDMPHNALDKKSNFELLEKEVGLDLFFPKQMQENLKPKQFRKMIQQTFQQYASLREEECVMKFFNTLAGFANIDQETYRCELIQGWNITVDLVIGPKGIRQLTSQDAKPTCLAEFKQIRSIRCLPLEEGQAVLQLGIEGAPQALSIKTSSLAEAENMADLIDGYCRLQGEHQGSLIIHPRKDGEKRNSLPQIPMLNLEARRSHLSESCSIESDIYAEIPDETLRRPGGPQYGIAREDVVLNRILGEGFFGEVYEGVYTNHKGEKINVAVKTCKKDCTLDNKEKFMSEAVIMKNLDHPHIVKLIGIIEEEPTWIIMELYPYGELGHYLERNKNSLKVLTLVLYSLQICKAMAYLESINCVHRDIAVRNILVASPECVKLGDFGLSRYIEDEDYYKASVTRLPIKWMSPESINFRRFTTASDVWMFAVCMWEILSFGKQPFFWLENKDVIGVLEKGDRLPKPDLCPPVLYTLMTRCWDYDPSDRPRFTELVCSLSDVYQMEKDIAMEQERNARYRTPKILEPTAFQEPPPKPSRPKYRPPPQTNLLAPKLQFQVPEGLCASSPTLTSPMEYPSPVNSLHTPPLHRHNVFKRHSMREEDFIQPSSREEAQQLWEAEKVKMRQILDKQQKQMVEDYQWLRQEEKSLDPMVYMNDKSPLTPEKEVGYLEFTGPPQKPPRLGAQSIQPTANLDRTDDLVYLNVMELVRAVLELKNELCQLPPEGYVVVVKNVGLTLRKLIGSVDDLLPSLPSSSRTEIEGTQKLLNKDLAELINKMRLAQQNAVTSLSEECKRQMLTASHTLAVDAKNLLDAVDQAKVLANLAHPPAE

Nc1ncnc2c1cnn2-c1ccccc1
residual activity [1]: 97% | residual activity [2]: 90% | residual activity [3]: 126% | residual activity [4]: 94% | residual activity [5]: 101% | residual activity [6]: 97% | residual activity [7]: 100% | residual activity [8]: 86% | residual activity [9]: 93% (inactive) | residual activity [10]: 95% | residual activity [11]: 94% | residual activity [12]: 91% | residual activity [13]: 97% | residual activity [14]: 93% | residual activity [15]: 67%

O=C1NC(=O)c2c1c1c3ccccc3[nH]c1n1cncc21
residual activity [1]: 95% | residual activity [2]: 70% | residual activity [16]: 6% | residual activity [3]: 2% | residual activity [17]: 5% | residual activity [4]: 0% | residual activity [5]: 14% | residual activity [6]: 17% | residual activity [7]: 62% | residual activity [8]: 60% | residual activity [9]: 55% (inactive) | residual activity [10]: 31% | residual activity [11]: 80% | residual activity [12]: 75% | residual activity [18]: 32% | residual activity [13]: 19% | residual activity [14]: 79% | residual activity [15]: 72% | residual activity [19]: 96%

O=c1cc(N2CCNCC2)oc2c(-c3ccccc3)cccc12
residual activity [1]: 84% | residual activity [2]: 92% | residual activity [16]: 84% | residual activity [3]: 54% | residual activity [17]: 100% | residual activity [5]: 88% | residual activity [6]: 76% | residual activity [7]: 82% | residual activity [8]: 55% | residual activity [9]: 100% (inactive) | residual activity [10]: 95% | residual activity [11]: 93% | residual activity [12]: 87% | residual activity [13]: 96% | residual activity [14]: 97% | residual activity [15]: 82%

Nc1nccc(-c2c(-c3ccc(F)cc3)ncn2C2CCNCC2)n1
residual activity [1]: 125% | residual activity [2]: 114% | residual activity [16]: 75% | residual activity [3]: 26% | residual activity [17]: 120% | residual activity [14]: 43% | residual activity [15]: 16% | residual activity [20]: 128% | residual activity [19]: 121%

CN(C)S(=O)(=O)c1ccc2c(c1)/C(=C/c1cc3c([nH]1)CCCC3)C(=O)N2
residual activity [1]: 48% | residual activity [2]: 46% | residual activity [3]: 86% | residual activity [17]: 123% | residual activity [4]: 121% | residual activity [5]: 93% | residual activity [6]: 94% | residual activity [7]: 96% | residual activity [8]: 95% | residual activity [11]: 95% | residual activity [12]: 91% | residual activity [20]: 132% | residual activity [19]: 100%

O=C(CCCc1ccc(-c2ccccc2F)cc1)Nc1ccc(O)cc1
residual activity [1]: 109% | residual activity [2]: 112% | residual activity [16]: 100% | residual activity [3]: 97% | residual activity [4]: 139% | residual activity [5]: 96% | residual activity [6]: 97% | residual activity [7]: 93% | residual activity [8]: 103% | residual activity [9]: 99% (inactive) | residual activity [10]: 98% | residual activity [11]: 100% | residual activity [12]: 101% | residual activity [18]: 105% | residual activity [13]: 104% | residual activity [14]: 94% | residual activity [15]: 95% | residual activity [20]: 107% | residual activity [19]: 100%

Nc1ncnc2[nH]nc(Nc3ccc(F)cc3)c12
residual activity [1]: 102% | residual activity [2]: 99% | residual activity [16]: 115% | residual activity [3]: 53% | residual activity [17]: 133% | residual activity [4]: 99% | residual activity [6]: 69% | residual activity [8]: 77% | residual activity [9]: 103% (inactive) | residual activity [10]: 94% | residual activity [12]: 21% | residual activity [18]: 101% | residual activity [13]: 79% | residual activity [14]: 46% | residual activity [15]: 21% | residual activity [20]: 128% | residual activity [19]: 101%

CCCCc1c(-c2ccc(OC)cc2)[nH]c2nccnc12
residual activity [1]: 113% | residual activity [2]: 109% | residual activity [16]: 109% | residual activity [3]: 88% | residual activity [17]: 112% | residual activity [4]: 104% | residual activity [5]: 104% | residual activity [6]: 113% | residual activity [7]: 81% | residual activity [11]: 84% | residual activity [12]: 101% | residual activity [18]: 54% | residual activity [13]: 32% | residual activity [14]: 67% | residual activity [15]: 82% | residual activity [20]: 117% | residual activity [19]: 102%

COc1cc2ncnc(Nc3cccc(Cl)c3)c2cc1OC
residual activity [1]: 104% | residual activity [2]: 107% | residual activity [16]: 62% | residual activity [3]: 48% | residual activity [17]: 121% | residual activity [5]: 112% | residual activity [6]: 101% | residual activity [7]: 112% | residual activity [9]: 83% (inactive) | residual activity [11]: 122% | residual activity [18]: 117% | residual activity [13]: 76% | residual activity [14]: 26% | residual activity [15]: 16%

Nc1ncnc2c1c(-c1ccc(Oc3ccccc3)cc1)cn2C1CCCC1
residual activity [1]: 97% | residual activity [2]: 95% | residual activity [16]: 103% | residual activity [3]: 88% | residual activity [17]: 106% | residual activity [5]: 88% | residual activity [6]: 88% | residual activity [7]: 83% | residual activity [8]: 50% | residual activity [9]: 80% (inactive) | residual activity [10]: 91% | residual activity [11]: 85% | residual activity [12]: 66% | residual activity [18]: 86% | residual activity [13]: 25% | residual activity [14]: 21% | residual activity [15]: 15% | residual activity [20]: 116% | residual activity [19]: 122%

CC(C)[C@H](CO)Nc1nc(Nc2cc(N)cc(Cl)c2)c2ncn(C(C)C)c2n1
residual activity [1]: 119% | residual activity [2]: 97% | residual activity [16]: 95% | residual activity [3]: 86% | residual activity [7]: 50% | residual activity [8]: 9% | residual activity [9]: 99% (inactive) | residual activity [10]: 77% | residual activity [12]: 88% | residual activity [18]: 59% | residual activity [13]: 7% | residual activity [14]: 85% | residual activity [15]: 77% | residual activity [19]: 84%

O=C1NC(=O)C(c2cn(CCCO)c3ncccc23)=C1c1cnccn1
residual activity [1]: 97% | residual activity [16]: 72% | residual activity [3]: 50% | residual activity [17]: 49% | residual activity [4]: 43% | residual activity [5]: 46% | residual activity [6]: 16% | residual activity [7]: 87% | residual activity [8]: 82% | residual activity [18]: 100% | residual activity [13]: 79% | residual activity [14]: 94% | residual activity [15]: 87%

CCN(CC)CCNC(=O)c1c(C)[nH]c(/C=C2\C(=O)Nc3ccc(Cl)cc32)c1C
residual activity [1]: 8% | residual activity [2]: 2% | residual activity [6]: 75% | residual activity [8]: 55% | residual activity [11]: 63% | residual activity [12]: 37% | residual activity [18]: 15% | residual activity [13]: 3% | residual activity [14]: 62% | residual activity [15]: 27%

Cn1sc(=O)n(Cc2ccccc2)c1=O
residual activity [1]: 90% | residual activity [2]: 98% | residual activity [3]: 95% | residual activity [4]: 143% | residual activity [5]: 80% | residual activity [6]: 85% | residual activity [7]: 69% | residual activity [8]: 70% | residual activity [10]: 89% | residual activity [11]: 76% | residual activity [12]: 87% | residual activity [14]: 92% | residual activity [15]: 86%

NC(=O)c1ccc(-c2nc(-c3ccc4c(c3)OCCO4)c(-c3ccccn3)[nH]2)cc1
residual activity [1]: 90% | residual activity [2]: 93% | residual activity [5]: 96% | residual activity [6]: 97% | residual activity [7]: 81% | residual activity [8]: 71% | residual activity [11]: 82% | residual activity [12]: 86% | residual activity [14]: 55% | residual activity [15]: 18% | residual activity [20]: 118% | residual activity [19]: 90%

COc1cc2nccc(Oc3ccc(NC(=S)NC(=O)c4ccccc4C)cc3)c2cc1OC
residual activity [1]: 61% | residual activity [2]: 45% | residual activity [16]: 102% | residual activity [3]: 99% | residual activity [17]: 97% | residual activity [5]: 89% | residual activity [6]: 87% | residual activity [7]: 83% | residual activity [8]: 65% | residual activity [9]: 80% (inactive) | residual activity [10]: 89% | residual activity [11]: 68% | residual activity [12]: 52% | residual activity [18]: 82% | residual activity [13]: 60% | residual activity [14]: 51% | residual activity [15]: 34%
